HIF-2a inh: HIF-2a inhibition; 360,000 compounds, 0.72% hits; 786-0 RCC cells HIF-2a reporter, luciferase luminescence, overnight; inhibition, % at 18.8 µM; AID 624352;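 active = inhibition of the luminescence signal of 40% or more relative to plate controls, in a single-dose primary screen at 18.75 µM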
KKLEB tox: reduces viability of KKLEB cystic fibrosis airway cells; KKLEB CF airway cells viability, ATPlite luminescence, overnight; hits give low values; cells stimulated with P. aeruginosa culture filtrate; activity change (cytotoxicity), % at 5 µM; 360,000 compounds, 0.36% hits; AID 602141;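 active = corrected activity change at or below -50% at 5 µM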
Peg3 promoter: Peg3 promoter activity inhibition; HeLa PEG-Prom luciferase reporter, luminescence, overnight; inhibition, % at 20 µM; 360,000 compounds, 1.7% hits;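 active = inhibition of at least 50% at 20 µM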
CF NFkB inh: inhibitors of cystic fibrosis induced NF-kB. KKLEB NF-kB-GFP reporter, PAF-induced, GFP fluorescence overnight. inhibition, % at 5 µM. 360,000 compounds, 0.86% hits. AID 588850;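 active = at least 50% inhibition at 5 µM, scaled per plate between neutral and stimulator controls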;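 also: PAF is a Pseudomonas aeruginosa culture filtrate used as stimulus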
TWEAK-Fn14 inh: blocks TWEAK-Fn14 interaction in a reporter cell assay; 360,000 compounds, 2% hits; inhibition, % at 10 µM; AID 1159606; TWEAK-stimulated Fn14 reporter cells, luciferase luminescence, 8 h; in the data active = inhibition above about 50%
TROY NFkB inh: blocks TROY-dependent signaling in reporter cells; Q293 LMP1-TROYcd NF-kB luciferase reporter, 4 h; inhibition, % at 10 µM; 360,000 compounds, 0.98% hits;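 active = compounds whose plate-normalised and pattern-corrected inhibition of the luciferase reporter signal at the single screening dose is 50% or more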
Large screens that a line does not name were inactive. Compounds with a hit are over-represented: about 3.9% of the library has one in this group of screens.

O=C(CC(Nc1ccccc1Cl)C(=O)OCC(=O)c1cccs1)c1ccccc1 (centres undefined)	TWEAK-Fn14 inh 70.1, TROY NFkB inh 71.2
Cc1ccc(-c2nc(SC(C)C(=O)N3CCOCC3)n[nH]2)cc1 (centres undefined)	none
FC(F)(F)Oc1ccccc1C(c1nnnn1C1CCCC1)N1CCN(C/C=C/c2ccccc2)CC1 (centres undefined)	none
CCN(CC)S(=O)(=O)c1cc(NC(=O)C2CCN(c3ncnc4sc(C)c(C)c34)CC2)ccc1Cl	Peg3 promoter 67, TWEAK-Fn14 inh 97, TROY NFkB inh 64
COc1ccccc1CNc1nc(NC(C)C)nc2cc(-c3ccccc3)sc12	Peg3 promoter 75
O=C(O)c1cccc2cc(-c3ccccc3)oc(=O)c12	none
Cc1ccc(/C=N/NC(=O)CNC(=O)c2ccc(S(=O)(=O)N(C)C)cc2)cc1	none
NC(=S)NN=Cc1nccc2c(C(F)(F)F)cccc12	CF NFkB inh 70
C/C(=N\NC(=O)C(=O)Nc1c(C)n(C)n(-c2ccccc2)c1=O)c1ccc(Cl)s1	none
CCN(CC)S(=O)(=O)c1ccc2c(c1)nc(CCC(=O)OCC(=O)Nc1c(F)cccc1F)n2C	none
Oc1ccc(Cl)cc1CNCc1ccc(F)cc1	none
CCCCCCOC(=O)CCc1c(C)nc(N)[nH]c1=O	none (no result: TROY NFkB inh)
COc1ccc(C(=O)Cn2c(=O)c(CCC(=O)O)nn3c4ccccc4nc23)cc1OC	none
CCN(CC)c1c(C)nc2ccc(C(=O)Nc3cc(-c4ccccc4)ccc3OC)cn12	none
Cc1cccc2c1NC(=O)C2(c1ccc(O)cc1)c1ccc(O)cc1	none
CCOC(=O)c1sc2nc(N3CCOCC3)c3c(c2c1N)CC(C(C)C)OC3 (centres undefined)	none
O=C(COC(=O)/C=C/c1ccccc1)Nc1cccc(Oc2ccccc2)c1	none
Cc1nn(-c2ccccc2)c(N2CCCC2)c1/C=N/NC(=O)c1cc(-c2ccccn2)nc2ccccc12	Peg3 promoter 56.8
Cc1cc(C)n(-c2ccc(C(F)(F)F)cc2[N+](=O)[O-])n1	none
Cc1cc(N2CCN(C)CC2)ccc1NC(=O)c1cccc(S(=O)(=O)N2CCc3ccccc3C2)c1	Peg3 promoter 109
COc1ccc(Br)cc1C(=O)Nc1nnn(C)n1	none
Cc1cc(-c2nc(-c3ccncc3)no2)ccc1[N+](=O)[O-]	none
Cn1c(C(=O)Nc2ccc3c(c2)OCCO3)cc2c(=O)n(C)c3ccccc3c21	TWEAK-Fn14 inh 65
CCCCN(C(=O)C1=COCCO1)c1c(N)n(CCCC)c(=O)[nH]c1=O	none
Cc1ccc(Cn2ccsc2=NC(=O)COC(=O)c2ccc(NC(=O)CC#N)cc2)cc1	none
O=C(NCc1ccccc1)C1=C[C@@H](C2CC2)C[C@@H](OCc2ccc(CO)cc2)O1	none
O=C(CN1C(=O)/C(=C/c2ccc(C(F)(F)F)cc2)Sc2ccccc21)NCCCN1CCOCC1	none
CCOC(=O)CSc1nc2sc3c(c2c(=O)n1-c1ccccc1)CCN(C(C)C)C3	TWEAK-Fn14 inh 84
Cc1oc(-c2cccc(F)c2)nc1CN(Cc1ccccc1)C[C@@H]1CCC(=O)N1	none
CC(=O)Nc1ccc(S(=O)(=O)NCCC(=O)NCCCc2ccccc2)cc1	none
Cc1ccc(-c2nnc(SCC(=O)N/N=C/c3ccccc3C(=O)O)n2-c2ccc(C)cc2)cc1	TWEAK-Fn14 inh 92
O=C(Nc1nc(-c2ccccc2)cs1)C1COc2ccccc2O1 (centres undefined)	none (no result: TROY NFkB inh)
Oc1ccc(Nc2nc3ccccc3nc2Nc2ccc(O)cc2)cc1	HIF-2a inh 75, Peg3 promoter 96, TWEAK-Fn14 inh 76
CCOc1ccc(C(=O)Nc2cc(-c3nc4ccccc4[nH]3)ccc2Cl)cc1[N+](=O)[O-]	KKLEB tox -53, Peg3 promoter 62
CN1CCN(C(=O)c2cc3sccc3n2CC(=O)c2ccccc2)CC1	none
Cn1cc(CN2CCCC(C(=O)Nc3cccc(-n4cccn4)c3)C2)cn1 (centres undefined)	none
CCC(C)Nc1nc(N)c([N+](=O)[O-])c(Nc2ccccc2OC)n1 (centres undefined)	Peg3 promoter 60.0
CC1(C)C(/C=C/C=C/C=C/C=C2\N(CCCCS(=O)(=O)O)c3ccc4ccccc4c3C2(C)C)=[N+](CCCCS(=O)(=O)[O-])c2ccc3ccccc3c21	TWEAK-Fn14 inh 55
CCCOc1ccc(C(=O)NNC(=O)CCNC(=O)c2ccccc2Cl)cc1OC	none
O=C(Nc1ccc(N2CCN(C(=O)c3ccccc3)CC2)c(Cl)c1)c1ccc(Br)o1	Peg3 promoter 50
COC(=O)c1ccc(N2CCN(C)CC2)c(NC(=O)c2sc3ccccc3c2Cl)c1	Peg3 promoter 110
COc1ccc(Br)cc1C(=O)Nc1cccc(-c2nnc(-c3ccco3)o2)c1	Peg3 promoter 53
c1ccc(-c2noc(-c3ccc4ccccc4c3)n2)cc1	TWEAK-Fn14 inh 81, TROY NFkB inh 69

From PubChem
